The results in this text go back to PubChem BioAssay (EPA / NIEHS).

Records with an inconclusive call do not appear. The source made the active and inactive calls. How the source made its calls: active means hit-call score of the fitted dose curve at least 0.9, where 1 is the maximum; inconclusive means response in the unintended direction; inactive means score below 0.9.

Chain of human Adenosine A2a Receptor (AdoRA2a), ADORA2A (gene 135) (P29274 whole entry, looked up): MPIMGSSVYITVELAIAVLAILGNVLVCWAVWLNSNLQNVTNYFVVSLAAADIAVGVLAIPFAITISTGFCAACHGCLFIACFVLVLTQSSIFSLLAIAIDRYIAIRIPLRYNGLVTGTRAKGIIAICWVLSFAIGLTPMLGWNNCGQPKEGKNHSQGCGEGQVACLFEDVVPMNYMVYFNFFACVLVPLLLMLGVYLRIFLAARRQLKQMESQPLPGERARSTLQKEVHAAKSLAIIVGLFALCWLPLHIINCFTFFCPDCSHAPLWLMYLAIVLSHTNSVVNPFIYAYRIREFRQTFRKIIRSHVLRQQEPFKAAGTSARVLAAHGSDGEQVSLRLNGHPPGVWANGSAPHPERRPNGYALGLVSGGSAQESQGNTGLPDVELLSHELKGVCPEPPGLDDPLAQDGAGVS
Chain of human Serotonin, 5-Hydroxytryptamine Receptor 7 (5HT7), HTR7 (gene 3363) (P34969 whole entry, looked up): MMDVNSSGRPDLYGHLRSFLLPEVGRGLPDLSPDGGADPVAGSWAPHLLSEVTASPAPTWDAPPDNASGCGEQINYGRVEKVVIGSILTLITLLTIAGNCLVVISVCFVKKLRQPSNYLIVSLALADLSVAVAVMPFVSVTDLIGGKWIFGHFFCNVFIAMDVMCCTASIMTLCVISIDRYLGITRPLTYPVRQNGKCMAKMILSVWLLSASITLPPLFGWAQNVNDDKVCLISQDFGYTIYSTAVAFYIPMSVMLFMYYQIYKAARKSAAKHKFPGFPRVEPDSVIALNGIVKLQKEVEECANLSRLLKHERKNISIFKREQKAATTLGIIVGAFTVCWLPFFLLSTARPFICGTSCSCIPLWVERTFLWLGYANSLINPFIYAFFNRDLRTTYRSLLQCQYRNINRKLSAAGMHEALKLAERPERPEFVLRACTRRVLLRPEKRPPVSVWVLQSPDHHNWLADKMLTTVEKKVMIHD
Chain of human Serotonin, 5-Hydroxytryptamine Receptor 5A (5HT5A), HTR5A (gene 3361) (P47898 whole entry, looked up): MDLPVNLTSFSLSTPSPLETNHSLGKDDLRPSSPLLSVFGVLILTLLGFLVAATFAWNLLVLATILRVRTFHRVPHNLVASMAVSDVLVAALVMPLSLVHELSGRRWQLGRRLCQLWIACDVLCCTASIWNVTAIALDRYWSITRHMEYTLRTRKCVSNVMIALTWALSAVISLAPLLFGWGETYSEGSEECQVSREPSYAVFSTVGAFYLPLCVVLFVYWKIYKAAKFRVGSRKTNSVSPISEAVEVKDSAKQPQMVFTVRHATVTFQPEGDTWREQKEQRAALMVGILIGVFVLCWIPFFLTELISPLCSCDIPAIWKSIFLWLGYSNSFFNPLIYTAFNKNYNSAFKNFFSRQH
Chain of guinea pig Opioid, Kappa 1 Receptor (OpiateK), OPRK1 (gene 100135587) (P41144 whole entry, looked up): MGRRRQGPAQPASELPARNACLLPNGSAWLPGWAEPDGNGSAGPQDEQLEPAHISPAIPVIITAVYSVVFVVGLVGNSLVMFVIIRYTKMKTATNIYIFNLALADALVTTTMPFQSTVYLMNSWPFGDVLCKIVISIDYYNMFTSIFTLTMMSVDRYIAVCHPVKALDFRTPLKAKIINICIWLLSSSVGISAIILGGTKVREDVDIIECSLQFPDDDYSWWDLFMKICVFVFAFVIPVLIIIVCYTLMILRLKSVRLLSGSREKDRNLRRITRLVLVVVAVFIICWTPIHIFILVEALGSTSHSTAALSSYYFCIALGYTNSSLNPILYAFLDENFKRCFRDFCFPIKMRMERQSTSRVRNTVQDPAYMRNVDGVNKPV

The first assay concerns guinea pig Leukotriene B4 Receptor (LTB4), gene 100379538. Nature of the assay: NVS_GPCR_gLTB4: NovaScreen (NVS) G Protein-Coupled Receptor Assay for guinea pig Leukotriene B4 Receptor (LTB4) (AID 2283247). The method in brief: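 Radioligand displacement on guinea pig spleen membranes, filter-based scintillation counting 2 h after dosing. Primary duplicate single point at 25 uM; hits over threshold (e.g. 30% inhibition) run in concentration-response up to 50 uM, DMSO baseline.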
`Cc1nccn1-c1ccc(Sc2cccc(C3(C(N)=O)CCOCC3)c2)cc1`: the AC50 was 8.42 µM (active).
With `CC[C@H](C)C(=O)O[C@H]1C[C@H](O)C=C2C=C[C@H](C)[C@H](CC[C@@H](O)C[C@@H](O)CC(=O)O)[C@H]21`, the AC50 was 0.328 µM (active).
With `COCc1nnc(-c2ccc[n+]([O-])c2)n1-c1c(Cl)c(Cl)cc2[nH]c(=O)c(=O)[nH]c12`, the compound was called inactive.
Regarding `O=C(NO)C1(NS(=O)(=O)c2ccc(Oc3ccc(F)cc3)cc2)CCOCC1`, the AC50 was 7.03 µM (active).

The target of the next assay is guinea pig Leukotriene D4 Receptor (LTD4), CYSLTR1 (gene 100135514) (UniProt Q2NNR5). Nature of the assay: NVS_GPCR_gLTD4: NovaScreen (NVS) G Protein-Coupled Receptor Assay for guinea pig Leukotriene D4 Receptor (LTD4) (AID 2283248). The method in brief: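 Radioligand displacement on guinea pig lung membranes, 1 h incubation, filtration and scintillation counting; DMSO as negative control. Duplicate 25 uM primary screen, then singleton concentration-response up to 50 uM.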
Chain of guinea pig Leukotriene D4 Receptor (LTD4), CYSLTR1 (gene 100135514) (Q2NNR5 whole entry, looked up): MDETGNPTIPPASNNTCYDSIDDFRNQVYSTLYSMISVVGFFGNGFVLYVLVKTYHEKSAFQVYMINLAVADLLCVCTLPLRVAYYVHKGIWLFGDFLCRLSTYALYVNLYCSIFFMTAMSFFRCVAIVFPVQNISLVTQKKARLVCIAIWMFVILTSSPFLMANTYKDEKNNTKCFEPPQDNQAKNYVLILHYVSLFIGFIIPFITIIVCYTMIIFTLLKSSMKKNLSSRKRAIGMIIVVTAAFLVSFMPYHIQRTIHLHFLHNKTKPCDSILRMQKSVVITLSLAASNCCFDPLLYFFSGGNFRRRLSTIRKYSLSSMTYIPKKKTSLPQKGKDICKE
With `CC(C)c1nnc2ccc(-c3ocnc3-c3cc(F)ccc3F)cn12`, the call was inactive.
Turning to `CCCCCCCCCCCCCCCCOS(=O)(=O)O`, the AC50 is 4.26 µM (active).
On the same count and under the same terms, to `CCN(CC)C(=S)SSC(=S)N(CC)CC` belongs 1.24 µM (active).
As for `COCc1nnc(-c2ccc[n+]([O-])c2)n1-c1c(Cl)c(Cl)cc2[nH]c(=O)c(=O)[nH]c12`, the outcome was inactive.

The target in a further assay is human Serotonin, 5-Hydroxytryptamine Receptor 2A (5HT2A), HTR2A (gene 3356) (UniProt P28223). Nature of the assay: NVS_GPCR_h5HT2A: NovaScreen (NVS) G Protein-Coupled Receptor Assay for human Serotonin, 5-Hydroxytryptamine Receptor 2A (5HT2A) (AID 2283249). The method in brief: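 Human cortex membranes, cell-free radioligand binding; filter-based scintillation read 1.5 h after dosing. Duplicate screen at 25 uM first; displacement of specific binding (loss of signal) versus DMSO.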
Chain of human Serotonin, 5-Hydroxytryptamine Receptor 2A (5HT2A), HTR2A (gene 3356) (P28223 whole entry, looked up): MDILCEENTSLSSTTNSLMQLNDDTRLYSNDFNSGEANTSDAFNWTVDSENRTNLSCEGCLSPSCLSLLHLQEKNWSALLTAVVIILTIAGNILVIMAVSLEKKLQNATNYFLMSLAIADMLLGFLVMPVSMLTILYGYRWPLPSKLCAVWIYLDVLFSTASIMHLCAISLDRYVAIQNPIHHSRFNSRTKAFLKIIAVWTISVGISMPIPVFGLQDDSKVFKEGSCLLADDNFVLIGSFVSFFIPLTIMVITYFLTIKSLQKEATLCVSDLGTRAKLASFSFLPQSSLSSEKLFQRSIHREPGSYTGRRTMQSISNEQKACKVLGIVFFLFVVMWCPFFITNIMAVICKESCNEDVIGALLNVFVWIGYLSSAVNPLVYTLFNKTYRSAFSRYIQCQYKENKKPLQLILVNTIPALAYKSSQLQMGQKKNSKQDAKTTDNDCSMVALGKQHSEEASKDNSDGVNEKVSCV
With `CCCCCCCCCC`, the compound was called inactive.
Same read-out and setting: to `CCn1nc(C)c2c1C(=O)NCC(c1ccc(O)cc1)=N2` belongs “inactive”.
Turning to `c1ccc(C(O[C@@H]2CCCN(CCc3ccc4c(c3)OCO4)C2)c2ccccc2)cc1`, the AC50 was 10.1 µM (active).

In another assay the test system is guinea pig Muscarinic, Peripheral (Mperiperal) Receptor, Non-selective Binding, gene 100379235. Nature of the assay: NVS_GPCR_gMPeripheral_NonSelective: NovaScreen (NVS) G Protein-Coupled Receptor Assay for guinea pig Muscarinic, Peripheral (Mperiperal) Receptor, Non-selective Binding (AID 2283250). The method in brief: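 Guinea pig bladder membranes, radioligand binding read 1 h after dosing by filter scintillation counting; loss of signal vs DMSO. Primary duplicate screen at 25 uM, then concentration-response up to 50 uM.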
Regarding `CCCCCCCCCC`, the call was inactive.
As for `Cc1nccn1-c1ccc(Sc2cccc(C3(C(N)=O)CCOCC3)c2)cc1`, the AC50 is 25 µM (active).
Same read-out and setting: in the case of `COc1cc(C(C)C)c2c(c1)S(=O)(=O)N(COc1cc(=O)n3cccc(OCCN4CCCCC4)c3n1)C2=O` it was 2.22 µM (active).
Regarding `CCCCCCCCN(C)C`, the result was inactive.
As to `c1ccc(C(O[C@@H]2CCCN(CCc3ccc4c(c3)OCO4)C2)c2ccccc2)cc1`, the AC50 is 0.0261 µM (active).

Another assay deals with human Serotonin, 5-Hydroxytryptamine Receptor 5A (5HT5A), HTR5A (gene 3361) (UniProt P47898). Nature of the assay: NVS_GPCR_h5HT5A: NovaScreen (NVS) G Protein-Coupled Receptor Assay for human Serotonin, 5-Hydroxytryptamine Receptor 5A (5HT5A) (AID 2283251). The method in brief:
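Cell-free radioligand displacement binding on HEK293-derived membrane protein, 1 h incubation, filter-based scintillation counting. Primary screen in duplicate at 25 uM, actives followed in concentration series; loss of signal fitted versus DMSO.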
On to `C=CCc1cc(S(=O)(=O)c2ccc(O)c(CC=C)c2)ccc1O`, for which the AC50 is 25 µM (active).
As for `CCCCCCCCCC`, the outcome was inactive.
On the same count and under the same terms, to `O=S(=O)(O)c1ccc(N=Nc2c(O)ccc3cc(S(=O)(=O)O)ccc23)cc1` belongs “inactive”.
With `CCCCCCCCCCCCCCCCOS(=O)(=O)O`, the AC50 was 20.6 µM (active).
With `c1ccc(C(O[C@@H]2CCCN(CCc3ccc4c(c3)OCO4)C2)c2ccccc2)cc1`, the AC50 was 25 µM (active).

The next assay concerns the target guinea pig Opioid, Kappa 1 Receptor (OpiateK), OPRK1 (gene 100135587) (UniProt P41144). Nature of the assay: NVS_GPCR_gOpiateK: NovaScreen (NVS) G Protein-Coupled Receptor Assay for guinea pig Opioid, Kappa 1 Receptor (OpiateK) (AID 2283252).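 Further: active means reduced radioligand binding relative to DMSO.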 The method in brief: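 Signal is scintillation counts of filter-trapped radioligand bound to guinea pig cerebellar membrane receptor, measured 2 hours post-dosing. Activity is loss of binding versus DMSO, first at 25 uM in duplicate, then as concentration series for actives.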
Take `Cc1nccn1-c1ccc(Sc2cccc(C3(C(N)=O)CCOCC3)c2)cc1`: the AC50 is 2.06 µM (active).
Consider `CCn1nc(C)c2c1C(=O)NCC(c1ccc(O)cc1)=N2`, for which the compound was called inactive.
The same measure, in the same setting: in the case of `CCCOc1ccc(S(=O)(=O)N2CCN(CC)CC2)cc1-c1nc2c(CC)n(Cc3ccccn3)nc2c(=O)[nH]1` it was “inactive”; in that of `O=S(=O)(O)c1ccc(N=Nc2c(O)ccc3cc(S(=O)(=O)O)ccc23)cc1`, “inactive”.
As for `COc1cc(C(C)C)c2c(c1)S(=O)(=O)N(COc1cc(=O)n3cccc(OCCN4CCCCC4)c3n1)C2=O`, the AC50 is 5.55 µM (active).
With `CCN(CC)C(=S)SSC(=S)N(CC)CC`, the call was inactive.
In the case of `c1ccc(C(O[C@@H]2CCCN(CCc3ccc4c(c3)OCO4)C2)c2ccccc2)cc1`, the AC50 was 3.06 µM (active).

A further assay deals with human Serotonin, 5-Hydroxytryptamine Receptor 7 (5HT7), HTR7 (gene 3363) (UniProt P34969). Nature of the assay: NVS_GPCR_h5HT7: NovaScreen (NVS) G Protein-Coupled Receptor Assay for human Serotonin, 5-Hydroxytryptamine Receptor 7 (5HT7) (AID 2283255).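 Further: hits reduce specific radioligand binding relative to DMSO.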 The method in brief:
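Radioligand displacement on membranes from CHO cells expressing human 5HT7, 1 h incubation, filter-based scintillation counting. Primary screen used a single 25 uM concentration in duplicate; actives were followed up in concentration series.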
In the case of `C=CCc1cc(S(=O)(=O)c2ccc(O)c(CC=C)c2)ccc1O`, the AC50 is 9.39 µM (active).
In the case of `CCCCCCCCCC`, the compound was classed as inactive.
On to `CCn1nc(C)c2c1C(=O)NCC(c1ccc(O)cc1)=N2`, for which the AC50 was 25 µM (active).
In the case of `O=S(=O)(O)c1ccc(N=Nc2c(O)ccc3cc(S(=O)(=O)O)ccc23)cc1`, the outcome was inactive.
`CCCCCCCCN(C)C`: the AC50 was 6.63 µM (active).
With `CCCCCCCCCCCCCCCCOS(=O)(=O)O`, the AC50 was 15.6 µM (active).
In the case of `CCN(CC)C(=S)SSC(=S)N(CC)CC`, the AC50 is 13.5 µM (active).
As for `c1ccc(C(O[C@@H]2CCCN(CCc3ccc4c(c3)OCO4)C2)c2ccccc2)cc1`, the AC50 is 0.99 µM (active).

A further assay concerns the target human Adenosine A2a Receptor (AdoRA2a), ADORA2A (gene 135) (UniProt P29274). Nature of the assay: NVS_GPCR_hAdoRA2a: NovaScreen (NVS) G Protein-Coupled Receptor Assay for human Adenosine A2a Receptor (AdoRA2a) (AID 2283256). The method in brief:
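Radioligand displacement on HEK293-derived membrane protein, cell-free; filter-based scintillation counting 1.5 hours after dosing, loss of signal vs DMSO. Single-point duplicate screen at 25 uM, actives retested in concentration series.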
For `CCc1ccc(O)c(C(C)(C)C)c1`, the compound was classed as inactive.
Regarding `C=CCc1cc(S(=O)(=O)c2ccc(O)c(CC=C)c2)ccc1O`, the AC50 is 15.6 µM (active).
For `CCCCCCCCCC`, the compound was called inactive.
As to `Cc1nccn1-c1ccc(Sc2cccc(C3(C(N)=O)CCOCC3)c2)cc1`, the AC50 is 4.51 µM (active).
As for `CCn1nc(C)c2c1C(=O)NCC(c1ccc(O)cc1)=N2`, the concentration at half-maximal activity (AC50) was 10.2 µM (active).
With `OCc1c[nH]c2ccccc12`, the result was inactive.
As for `O=S(=O)(O)c1ccc(N=Nc2c(O)ccc3cc(S(=O)(=O)O)ccc23)cc1`, the AC50 was 35 µM (active).
With `COCc1nnc(-c2ccc[n+]([O-])c2)n1-c1c(Cl)c(Cl)cc2[nH]c(=O)c(=O)[nH]c12`, the outcome was inactive.

The target of another assay is human Adrenergic, Alpha 2A Receptor (Adra2A), ADRA2A (gene 150) (UniProt P08913). Nature of the assay: NVS_GPCR_hAdra2A: NovaScreen (NVS) G Protein-Coupled Receptor Assay for human Adrenergic, Alpha 2A Receptor (Adra2A) (AID 2283257). The essentials: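 Radioligand filter-binding was run on HT29-derived membranes, cell-free, read by scintillation counting 1 h after dosing. Primary screening was in duplicate at 25 uM, with concentration series in follow-up. Loss of signal versus DMSO indicates displacement.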
Chain of human Adrenergic, Alpha 2A Receptor (Adra2A), ADRA2A (gene 150) (P08913 whole entry, looked up): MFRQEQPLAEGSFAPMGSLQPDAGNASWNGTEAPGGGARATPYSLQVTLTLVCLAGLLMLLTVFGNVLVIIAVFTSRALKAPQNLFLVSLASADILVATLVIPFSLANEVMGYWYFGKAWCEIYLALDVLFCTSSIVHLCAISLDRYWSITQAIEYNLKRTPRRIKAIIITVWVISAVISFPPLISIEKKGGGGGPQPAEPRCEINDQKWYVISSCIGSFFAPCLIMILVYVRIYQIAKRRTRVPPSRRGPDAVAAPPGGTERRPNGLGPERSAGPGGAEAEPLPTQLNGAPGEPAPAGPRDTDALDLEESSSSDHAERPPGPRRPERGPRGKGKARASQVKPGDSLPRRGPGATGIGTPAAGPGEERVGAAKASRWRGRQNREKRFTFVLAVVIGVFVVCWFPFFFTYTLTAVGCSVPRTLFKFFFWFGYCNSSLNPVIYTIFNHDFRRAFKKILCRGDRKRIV
As to `OC(CCl)CCl`, the AC50 is 25 µM (active).
As to `CCn1nc(C)c2c1C(=O)NCC(c1ccc(O)cc1)=N2`, the compound was classed as inactive.
Consider `NNC(=O)c1ccncc1`, for which the outcome was inactive.
Turning to `O=S(=O)(O)c1ccc(N=Nc2c(O)ccc3cc(S(=O)(=O)O)ccc23)cc1`, the outcome was inactive.
Consider `COc1cc(C(C)C)c2c(c1)S(=O)(=O)N(COc1cc(=O)n3cccc(OCCN4CCCCC4)c3n1)C2=O`, for which the concentration at half-maximal activity (AC50) is 2.83 µM (active).
Still for that read-out and setting: in the case of `Cc1ncc([C@@H](CCCCCCc2ccc3c(n2)NCCC3)CC(=O)O)cn1` it was 13.7 µM (active); in that of `O=C(O)c1ccc2c(c1)nc(C(=O)NC1CCN(C3CC3)CC1)n2Cc1cc(-c2ccc(Cl)s2)on1`, 0.308 µM (active); in that of `c1ccc(C(O[C@@H]2CCCN(CCc3ccc4c(c3)OCO4)C2)c2ccccc2)cc1`, 18 µM (active).
On to `O=C(NO)C1(NS(=O)(=O)c2ccc(Oc3ccc(F)cc3)cc2)CCOCC1`, for which the AC50 is 25 µM (active).
